According to PubChem BioAssay AID1578 (Sanford-Burnham Center for Chemical Genomics, 2009):
In all, about 290,000 compounds went through this assay and about 3,000 (1%) were called active. Cut-off read from the data, not from the text of the source: active = inhibition mostly above about 36% (no sharp cut-off); inactive = mostly below about 34%. The entries come from a sample that favours actives as a whole.

Test: NOD1 signaling inhibitors, primary screen, cell-based, luminescence, uHTS (AID 1578);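 note: HEK-293T reporter cells stimulated with the NOD1 agonist gamma-tri-DAP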
Settings: NOD1-driven NF-kB luciferase reporter cells, at 4 µM, hits give high values

SMILES	inhibition
CC1(C)OC2OC(C(=O)N/N=C/c3ccccc3F)C3OC(C)(C)OC3C2O1 (centres undefined)	-13.7% (inactive)
CC(=O)Nc1cccc(NC(=S)Nc2ccc(F)c(Cl)c2)c1	3% (inactive)
CCOn1c(-n2nc(C)cc2C)nc2ccccc2c1=O	0.7% (inactive)
CC(C)c1nc(NCCO)c(C#N)c2c1CCCC2	81% (active)
O=C(NC1CCSC1=O)c1ccccc1 (centres undefined)	18.9% (inactive)
COc1ccc(C2c3c(-c4ccccc4O)n[nH]c3C(=O)N2Cc2ccco2)cc1 (centres undefined)	-5.9% (inactive)
Cc1ccc(C(=O)N2CCCC(N3CCN(c4cccc(C(F)(F)F)c4)CC3)C2)s1 (centres undefined)	-29.8% (inactive)
CS(=O)(=O)N(CC(=O)N1CCCCC1)C1CCCCC1	9.1% (inactive)
CC[n+]1c(/C=C/c2ccc(N(C)C)cc2)ccc2ccccc21	0.8% (inactive)
O=C(O)c1ccc(NC2=C(n3nnc4ccccc43)C(=O)c3ccccc3C2=O)cc1	-3.8% (inactive)
CC(=O)n1cc(N(C(=O)CCl)c2ccc(Cl)cc2)c2ccccc21	14.2% (inactive)
OCC1(CCOc2ccccc2)CCN(CC2=Cc3cc(Cl)ccc3OC2)CC1	-37.6% (inactive)
CN(C)S(=O)(=O)c1ccc(N2CCCC2)c(C(=O)Nc2ccccc2N2CCOCC2)c1	-0.9% (inactive)
COc1ccc(NS(=O)(=O)c2ccc3oc4ccccc4c3c2)cn1	56.6% (inactive)
CC(C)C(=O)OC/C(O)=C(\C#N)c1nc2ccccc2[nH]1	0.8% (inactive)
O=C(CSc1nc2ccccc2c(=O)n1-c1ccccc1)N1CCCc2ccccc21	-19.1% (inactive)
Cc1cccc(N2CCN(c3ccc4cc(S(=O)(=O)N5CCCCC5)ccc4n3)CC2)c1C	25.6% (inactive)
O=C(O)c1ccc2cc[nH]c2c1	7% (inactive)
COc1ccccc1C(=O)NC(=S)/C=C1/N(C)c2ccccc2C1(C)C	90.4% (active)
COc1cc(/C=N\NC(=O)c2ccc(-c3ccccc3)cc2)ccc1OCC(N)=O	-24.5% (inactive)
COc1ccc(Cl)cc1N/C(N)=N/c1nc(CSc2ccc(C)cc2)cc(=O)[nH]1	-6% (inactive)
O=C(Nc1cccc2[nH]ncc12)c1ccc(F)cc1	-0.2% (inactive)
COc1cccc(/C=N/c2oc(-c3ccccc3)cc2C#N)c1O	-11% (inactive)
COc1ccc(-c2cn3c4c(sc3n2)CCCC4)cc1	1.4% (inactive)

SMILES	inhibition
Cc1ccc(O)c(Nc2c3ccccc3nc3ccccc23)c1	12.5% (inactive)
Cc1csc(SCCn2c(N3CCOCC3)nc3c2c(=O)[nH]c(=O)n3C)n1	-13.7% (inactive)
Cc1ccc2nc(CNC(=O)C3CCC(=O)N(Cc4ccccc4F)C3)cn2c1 (centres undefined)	-21.3% (inactive)
Fc1ccc(C2NCCn3cccc32)cc1 (centres undefined)	25.8% (inactive)
COc1ccc(NC(=O)Cc2nnc(SCC(=O)NC3CCCCC3C)n2C)cc1 (centres undefined)	17.2% (inactive)
Nc1cccc(N2C(=O)c3cccc4c(N)ccc(c34)C2=O)c1	5.7% (inactive)
O=C(COc1ccccc1)Nc1ccc2[nH]ncc2c1	-11.3% (inactive)
Cc1c(O)c2cccnc2[nH]c1=O	-21.9% (inactive)
O=C(NCc1nc(-c2ccc(C(F)(F)F)cc2)no1)Nc1ccc(OC(F)(F)F)cc1	5.1% (inactive)
CCCc1cc(=O)[nH]c(/N=C(\N)Nc2ccccc2)n1	-6.1% (inactive)
COc1cc(CNCc2ccc(OC)cc2OC)cc(OC)c1	79.5% (active)
O=[N+]([O-])c1ccc(COc2ccc(-c3[nH]ncc3-c3ccc(Cl)cc3)c(O)c2)cc1	5.4% (inactive)
CCn1c(=N)n(CC(=O)C(C)(C)C)c2ccccc21	1.2% (inactive)
CC(C)(C)OC(=O)CNC(=O)c1nc[nH]c1C(=O)NCc1ccc(CNC(=O)OC(C)(C)C)cc1	-14.2% (inactive)
CCOC(=O)CN1C(=O)S/C(=C/c2ccco2)C1=O	-37.3% (inactive)
COCCNC(=S)NNC(=O)CSCc1ccc(Cl)cc1Cl	-40.2% (inactive)
C(=N\Nc1ccccn1)/c1ccc2c(c1)OCCO2	-30.1% (inactive)
CS(=O)(=O)N(CC(=O)NCC1CCCO1)c1cc(Cl)ccc1Cl (centres undefined)	2.4% (inactive)
COc1cc(/C=C2/C(=O)NN(c3ccccc3)C2=O)cc(Br)c1O	15.4% (inactive)
Cc1nnc(NC(=O)C2CCCN(S(=O)(=O)Cc3ccccc3)C2)s1 (centres undefined)	-8.7% (inactive)
CCc1cccc(NC(=O)CCS(=O)(=O)c2ccc3c(c2)NC(=O)CO3)c1	-12.9% (inactive)
Cc1c(CCC(C)C)c(=O)n2c([nH]c3ccccc32)c1C#N	91.2% (active)
CC(C)c1ccccc1NC(=O)COC(=O)c1cccnc1	-18.3% (inactive)
O=C1C(Cl)=C(Nc2ccc3cn[nH]c3c2)C(=O)c2ccccc21	61.1% (active)

SMILES	inhibition
Cc1cc(Cl)n2c(nc3ccccc32)c1C#N	-29.7% (inactive)
CCN(CC)CCn1c(NC(=O)c2ccccc2O)nc2ccccc21	19% (inactive)
CC(C)Cn1c(=O)c(C(=O)Nc2cnccn2)c(O)c2ccccc21	0.1% (inactive)
O=C(N/N=C/c1ccc(N2CCOCC2)cc1)c1ccccn1	0% (inactive)
O=C(CSc1nc2ncc(Br)cc2[nH]1)c1ccc([N+](=O)[O-])cc1	-15.6% (inactive)
CC1=NC(C)(C)Cc2ccccc21	1.3% (inactive)
Cc1ccc(-c2nnn(CC(=O)N(CCN3CCOCC3)C(C(=O)NC(C)(C)C)c3ccc(C)o3)n2)cc1 (centres undefined)	-14.8% (inactive)
COCCCNC(=O)CCN1C(=O)COc2ccccc21	9.8% (inactive)
O=C(COC(=O)c1ccc(S(=O)(=O)N2CCc3ccccc3C2)cc1)NC1CCS(=O)(=O)C1 (centres undefined)	3.9% (inactive)
CCOC(=O)c1sc(N(Cc2ccccc2)C(=O)COC(=O)c2ccc(O)cc2)nc1C	62.2% (inactive)
COCCNC(=O)/C(C#N)=C/C=C/c1ccccc1	-4.8% (inactive)
Cc1ccc(C)c(N2CCN(C(=O)CCNC(=O)Cn3ccc4ccccc4c3=O)CC2)c1	33% (inactive)
Cc1ccc(-c2cc(C(F)F)n3ncc(C(=O)N4CCCCC4c4cccnc4)c3n2)cc1 (centres undefined)	2.1% (inactive)
COc1ccc(-c2ncccc2OC(=O)C23CC4CC(CC(C4)C2)C3)cc1OC	-13.7% (inactive)
COc1ccccc1-c1cc(C(=O)Nc2ccccc2SC)no1	-10% (inactive)
Cc1ccc(N(CCC#N)C(=O)CCl)cc1C	97.7% (active)
O=c1oc2ccccc2cc1-c1cn2ccccc2n1	64.7% (active)
CC(C)CNC(=O)COC(=O)c1cc(Cl)cc(Cl)c1N	-25.7% (inactive)
Cc1ccc(NCc2ccncc2)c(Br)c1	63.7% (active)
Nc1c(-c2ccccc2)c(CSc2nc3ccccc3[nH]2)nn1-c1cccc(C(=O)O)c1	-21.3% (inactive)
CCCOc1cccc(C2C(C(=O)c3ccco3)=C(O)C(=O)N2c2nnc(C)s2)c1 (centres undefined)	-7.8% (inactive)
COC(=O)C1C(=O)c2c(C)noc2CC1(C)C (centres undefined)	64.3% (active)
COc1ccc(C(=O)N/N=C/c2ccc(OC)c(COc3ccccc3)c2)cc1	3.5% (inactive)
Cn1c(N2CCC(C(N)=O)CC2)nc2c1c(=O)n(Cc1ccc(Cl)cc1)c(=O)n2C	-1.5% (inactive)

SMILES	inhibition
CN(C)CCN(C(=O)c1ccc(N2C(=O)CCC2=O)cc1)c1nc2cc3c(cc2s1)OCO3	-20.4% (inactive)
O=C(Nc1cccnc1)c1cccc(S(=O)(=O)N2CCOCC2)c1	-21% (inactive)
CC1CCc2c(sc3ncn(CC(=O)N=Nc4c(O)[nH]c5ccccc45)c(=O)c23)C1 (centres undefined)	4% (inactive)
O=C(O)c1ccc(-c2ccc(Cl)cc2Cl)o1	-54% (inactive)
Cc1cc(OCC(=O)N(C(C)C)C(C)C)ccc1Cl	-6.4% (inactive)
CC1=NN(c2cccc(C(=O)O)c2)C(=O)/C1=C\C=C\c1ccco1	-11.6% (inactive)
CC(=O)NC(C)c1ccc(Cl)c(Cl)c1 (centres undefined)	-19.4% (inactive)
CCOC(=O)C1CCCN(CCC(=O)Nc2cccc(C)c2)C1 (centres undefined)	-37.8% (inactive)
COc1cnn(-c2ccc(C)cc2)c(=O)c1Cl	-22.7% (inactive)
C=C1CCC[C@]2(C)C[C@H]3OC(=O)C(CNCC(OC)OC)[C@H]3CC12 (some centres undefined)	-18% (inactive)
CCc1c(O)nc(SCC(=O)Nc2ccccc2C)n(-c2ccc(C)cc2)c1=O	-22.6% (inactive)
Cc1cc(C)c(S(=O)(=O)NCc2cccnc2)cc1C	9.3% (inactive)
CCC(NC(=O)NNC(=O)c1ccncc1)(C(F)(F)F)C(F)(F)F	-3.5% (inactive)
c1ccc(C2=NNC(=NC3CC3)SC2)cc1	59.6% (inactive)
O=C(CN1C2=NCCN2c2ccccc21)c1ccc(Br)cc1	6.8% (inactive)
Cc1csc(NC(=O)c2ccc(=O)[nH]c2)n1	-4.6% (inactive)
Cc1ccc(C(=O)NC2CC3CCC(C2)N3Cc2ccco2)cc1 (centres undefined)	-13.6% (inactive)
CSc1ccc(OC2CCCCC2NS(=O)(=O)c2ccc(Cl)cc2)cc1 (centres undefined)	8.3% (inactive)
COCCCNc1ncnc2c1[nH]c1ccccc12	-16.9% (inactive)
Cc1cc(C)nc(NC(=O)Cc2ccc([N+](=O)[O-])cc2)c1	-15.5% (inactive)
Cc1ccc(NC(=O)CCc2nnc3ccc(N4CCC(C)CC4)nn23)nc1	-3.1% (inactive)
Cc1ccc(C(=O)NCCCNC(=O)c2ccc(Cl)cc2)cn1	-10.8% (inactive)
